# Data from the supplement of paper PMC6555819.
# Experiments:
# Assay in all cases: PBM binding z-score (relative to random genomic background probes); higher = stronger binding; sequences stand for … in GC…GCGATTGACAGCGTAGAATGAAGG
# [1] = tested on: FXR:RXRa (NR concentration 270 nM, RXRa partner concentration 90 nM)
# Procedure, shortened: (§1)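 Binding z-scores take random background probes as their reference. They come from custom Agilent 4×180K protein-binding microarrays incubated 1 h with ligand-free nuclear receptor dimers, with antibodies against each partner (one per run) detecting binding. Scanned fluorescence was regression-normalized.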
# [2] = tested on: LXRa:RXRa (NR concentration 270 nM, RXRa partner concentration 90 nM)
# Procedure, shortened: as §1
# [3] = tested on: LXRa homodimer (NR concentration 270 nM)
# Procedure, shortened: as §1
# [4] = tested on: LXRb:RXRa (NR concentration 270 nM, RXRa partner concentration 90 nM)
# Procedure, shortened: as §1
# [5] = tested on: LXRb homodimer (NR concentration 270 nM)
# Procedure, shortened: as §1
# [6] = tested on: PPARa:RXRa (NR concentration 270 nM, RXRa partner concentration 90 nM)
# Procedure, shortened: as §1
# [7] = tested on: PPARg:RXRa (NR concentration 180 nM, RXRa partner concentration 90 nM)
# Procedure, shortened: as §1
# [8] = tested on: PPARg:RXRa 270nM:90nM, anti-RXR (NR concentration 270 nM, RXRa partner concentration 90 nM)
# Procedure, shortened: as §1
# [9] = tested on: PPARg:RXRa 30nM:10nM, anti-RXR (NR concentration 30 nM, RXRa partner concentration 10 nM)
# Procedure, shortened: as §1
# [10] = tested on: PPARg:RXRa 90nM:30nM, anti-RXR (NR concentration 90 nM, RXRa partner concentration 30 nM)
# Procedure, shortened: as §1
# [11] = tested on: PPARg:RXRa DBDmut IVT, anti-RXR (DBD mutation: RXRa K156A/R161A, NR concentration 270 nM, RXRa partner concentration 90 nM)
# Procedure, shortened: as §1
# [12] = tested on: PPARg:RXRa IVT, anti-PPARg (NR concentration 270 nM, RXRa partner concentration 90 nM)
# Procedure, shortened: as §1
# [13] = tested on: PPARg DBDmut:RXRa IVT, anti-PPARg (DBD mutation: PPARg1 K132A/R137A, NR concentration 270 nM, RXRa partner concentration 90 nM)
# Procedure, shortened: as §1
# [14] = tested on: PPARg DBDmut IVT, anti-PPARg (DBD mutation: PPARg1 K132A/R137A, NR concentration 270 nM)
# Procedure, shortened: as §1
# [15] = tested on: PPARg homodimer (NR concentration 180 nM)
# Procedure, shortened: as §1
# [16] = tested on: PXR:RXRa (NR concentration 270 nM, RXRa partner concentration 90 nM)
# Procedure, shortened: as §1
# [17] = tested on: PXR homodimer (NR concentration 270 nM)
# Procedure, shortened: as §1
# [18] = tested on: RARa:RXR (NR concentration 270 nM, RXRa partner concentration 90 nM)
# Procedure, shortened: as §1
# [19] = tested on: RARa homodimer (NR concentration 270 nM)
# Procedure, shortened: as §1
# [20] = tested on: RARb:RXRa (NR concentration 270 nM, RXRa partner concentration 90 nM)
# Procedure, shortened: as §1
Sequence,PBM binding z-score [1],PBM binding z-score [2],PBM binding z-score [3],PBM binding z-score [4],PBM binding z-score [5],PBM binding z-score [6],PBM binding z-score [7],PBM binding z-score [8],PBM binding z-score [9],PBM binding z-score [10],PBM binding z-score [11],PBM binding z-score [12],PBM binding z-score [13],PBM binding z-score [14],PBM binding z-score [15],PBM binding z-score [16],PBM binding z-score [17],PBM binding z-score [18],PBM binding z-score [19],PBM binding z-score [20]
CCTTACGGGTCATTGACAGGTTATAGCATTTGGA,5.92,4.79,1.1,3.85,0.271,5.27,3.6,4.06,1.55,2.75,2.34,2.72,0.642,0.325,2.77,3.94,0.591,4.67,0.122,3.64
CAAACTAGGTCGAAGGTCAAAGTCGAGCCAACCA,5.22,4.73,2.22,4.63,0.602,6.98,12.4,10.2,10.9,12.7,6.36,7.65,2.75,1.51,3.56,4.98,1.03,6.95,1.29,4.16
CAAACTAGGTAAAAGGTCAAAGTCGAGCCAACCA,6.21,6.09,4.59,5.87,2.23,6.92,12.1,10.2,11,11.4,7.05,7.46,2.77,1.52,3.65,5.33,1.53,6.52,2.55,4.87
GCGACGGGGGCAAAGCAGGTTACCATAAGGTTGG,3.46,4.5,0.414,4.42,5.27,4,1.96,3.58,1.84,3.04,2.39,4.59,4.08,8.05,1.37,3.8,1.1,2.78,0.26,2.88
TCTTGTAGATCAAGCAGGTTAGGAAAGCCTGAGT,-0.176,0.11,-0.571,-0.145,-0.701,0.251,-0.615,1,2.29,1.62,1.57,0.595,0.172,-0.0543,-0.235,-0.00169,0.0817,0.204,-0.0735,-0.0169
ATATGTAGGTTATCGGGTCACTCAGTTTGCGCAT,2.62,2.95,1.49,2.89,1.3,5.02,7.63,6,3.64,5.8,7.7,7.75,1.5,2.23,3.69,3.61,4.7,3.72,1.9,2.68
CGAACGAGGGCATGAGTTGAGAGCAAATGCCGAT,0.636,0.355,-0.664,0.203,-1,1.65,1.42,1.4,0.0136,0.958,3.19,2.16,-0.212,-0.733,-0.198,0.363,-0.12,0.437,-0.617,2.05
GGAACGAGGGCAAGTTTATAGCAGAGTTTGATGG,0.688,0.332,-0.039,0.229,-0.306,1.61,1.24,0.978,0.337,0.307,3.91,2.81,0.157,-0.37,0.767,1.13,1.44,0.25,-0.0736,2.6
TCTATTAGTTGAAGGGCCACCGACGAGTCCGTTT,0.67,0.709,0.433,0.782,0.195,0.892,0.0935,2.33,3.78,3.03,2.33,0.338,0.273,0.346,1.31,0.576,0.557,0.817,1.15,1.07
TAGCCGAGGTCATGCGGGCCAGTATAGTGTCGGC,7.46,5.94,1.69,4.64,1,6.24,6,6.15,2.74,4.56,1.88,4.29,1.82,0.598,2.81,5.79,2.14,6.18,0.453,5.17
CCGAGCAGGCCAATCTGGGTCACTCAAGGCTTGA,1.11,1.16,-0.65,0.371,-1.25,2.65,2.05,2.12,-0.249,1.21,3.97,4.58,-1.06,-1.1,0.368,0.937,-0.646,1.17,-1.1,1.77
ACAGACAGGTGAGTGAAGGTAATTCAGCTGGACG,0.214,0.102,-0.0483,-0.196,-0.576,-0.0438,0.499,0.152,-0.212,-0.193,0.0687,0.119,0.248,-0.584,-0.206,-0.2,-0.191,-9.88e-05,-0.0883,0.49
ATATGTAGGTTAGCTGGGGTCAATCAGACTAGGC,4.21,5.44,1.4,4.65,1.47,5.14,5.84,5.34,2.61,4.68,6.88,6.36,2.08,1.26,2.34,6,1.44,5.08,1.21,3.04
CCTAGCAGGCCATTCTGGGTCACTCAAGGCTTGA,2.69,4.53,0.0938,2.17,-0.726,2.61,0.687,1.16,-0.704,0.4,3.36,3.51,-0.645,-1.57,0.115,1.61,-0.27,1.71,-0.611,1.75
CAAACTAGGTCAAGGTAAAAGTCGGTTTGTGCCA,3.54,2.52,0.259,1.97,0.356,4.86,8.27,7.09,4.93,6.9,8.78,8.76,1.41,0.73,1.61,1.54,-0.0973,2.24,0.604,4.42
CCTGCTAGGTCAATCGTCAGCTAAAGCAGCTCGC,3.35,2.19,-0.244,1.57,0.108,2.85,1.39,2.18,-0.19,1.39,4.52,3.19,-0.719,-1.31,0.995,0.842,-0.551,1.58,-0.666,3.63
CCTTACGGGTCAAGCTTATAGCACGGGTGGTACG,5.81,3.52,-0.087,3.04,0.0884,4.93,4.12,4.65,1.87,3.43,2.26,3.48,0.116,-0.188,1.56,2.77,-0.265,3.81,0.95,4.05
ATCTCTAGGTAACCAAGTTCAGGGAATGCCGAAC,0.126,0.821,0.817,0.638,0.621,1.28,0.946,1.03,0.158,0.596,3.23,2.89,0.704,1.55,0.857,2.04,1.49,0.735,0.329,1.15
CCGACTGGGGCCAAGGTTACCATACTCAGTACGA,0.714,0.334,-0.174,0.728,-0.267,1.91,3.85,4.51,1.74,3.8,0.261,1.58,-1.03,-0.715,0.238,0.644,0.142,1.14,-0.0443,1.77
TCATATAGGTAATACAGCTGAAAGTCGGCATCTA,0.752,0.674,-0.0282,0.475,0.431,1.14,0.839,2.26,3.95,3.15,4.01,1.94,0.896,1.18,1.1,0.684,-0.0774,0.947,0.987,0.188
GCGACTGGGGCATCAGCAGGCTACCATAACTTAA,-0.662,-0.723,-0.307,-0.378,-1.43,0.138,0.565,0.457,-1.02,-0.389,4.01,2.87,-0.343,-1.56,-0.243,-0.692,-0.801,-0.592,-1.13,0.346
TGAATGAGGTTCAAGATCAGGGAACGTGGCGTCG,0.995,0.96,-0.757,0.185,-0.0166,1.76,0.831,1.62,0.424,1.14,-0.641,0.696,0.378,0.169,-0.0825,0.583,-0.309,0.775,0.0432,1.17
TCATATAGGTAAAGGCTAGGTGAAAGTCCGATCT,1.01,0.707,-0.194,0.441,-0.41,1.71,1.18,2.39,3.57,2.98,3.97,3.25,0.56,1.28,0.619,0.508,0.058,1.09,1.15,0.844
TCTTGTAGAGCAATAGAGGTTAAGAAAGTGCGCT,0.316,2.34,0.104,1.18,-0.745,1.92,0.157,1.31,1.69,1.55,1.71,1.36,-0.0371,0.131,-0.051,2.73,-0.322,1.25,-0.851,0.425
TCTGCTAGGTCAACGATGGGCAGCTAATCTGCTA,3.19,2.29,-0.252,1.2,-0.397,2.94,2.47,3.01,1.85,2.49,4.14,4,1.49,-0.401,0.59,0.836,-1.21,1.73,-1.18,4.19
AGAATCAGGTTATTAAGATCAGGGAATTGCGGTC,0.5,0.587,0.33,0.473,0.697,1.16,0.693,1.04,0.466,0.97,2.96,2.28,0.999,0.854,1.29,0.516,0.602,0.644,1.45,1
CCTACAGGGTCAGCTAGGCCAGAGTAGGGACGGC,4.39,2.61,-0.714,1.7,-0.84,4.2,2.56,2.7,0.464,1.31,0.563,1.44,-0.42,-1.17,1.25,1.92,-0.627,2.68,-0.295,4.03
TCTTGTAGATCAACAGGGGGTTAAGAAAGATCGA,1.48,2.69,0.266,3.75,8.09,2.75,0.692,2.99,3.73,3.26,2.83,3.29,5.31,7.46,1.07,2.5,0.467,2.42,0.939,1.71
CGAACCAGGTCATCCAGGACAGTGAATACATTGA,5.37,3.75,1,3.05,0.375,4.67,4.89,4.6,1.51,3.59,5.15,5.48,1.46,0.673,2.01,2.98,3.52,3.1,1.01,3.95
